From PubChem BioAssay (EPA / NIEHS) come the findings set out here.

Details in all cases: mRNA level, 48 h; actives raise or lower the signal
Read-out in assay [1]: Interleukin 6 Receptor (IL6R), IL6R (gene 3570)
Kind of assay: LTEA_HepaRG_IL6R: Life Technologies and Expression Analysis (LTEA) Assay for Interleukin 6 Receptor (IL6R) using HepaRG (AID 2283510). The procedure, abridged:
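Differentiated HepaRG cells, plated 48 h, then exposed in duplicate for 48 h in serum-free induction medium to 8 half-log concentrations (top 100 uM, 0.5% DMSO). IL6R mRNA measured by TaqMan qRT-PCR, normalized to ACTB/GAPDH/POLR2A; bidirectional fit vs DMSO.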

Read-out in assay [2]: Potassium channel subfamily K member 1 (KCNK1), KCNK1 (gene 3775)
Kind of assay: LTEA_HepaRG_KCNK1: Life Technologies and Expression Analysis (LTEA) Assay for Potassium channel subfamily K member 1 (KCNK1) using HepaRG (AID 2283511). The procedure, abridged: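 Gain or loss of KCNK1 mRNA is the read-out, quantified by qRT-PCR against three housekeeping genes after 48 h chemical treatment of human HepaRG liver cells. Concentrations ran from 100 uM downward in half-log steps, vehicle 0.5% DMSO.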

Read-out in assay [3]: Keratin 19 (KRT19), KRT19 (gene 3880)
Kind of assay: LTEA_HepaRG_KRT19: Life Technologies and Expression Analysis (LTEA) Assay for Keratin 19 (KRT19) using HepaRG (AID 2283512). The procedure, abridged: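 Gene-expression endpoint in the human liver line HepaRG after 48 h exposure to up to 100 uM test chemical with 0.5% DMSO vehicle; KRT19 mRNA by qRT-PCR, analyzed bidirectionally versus DMSO.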

Read-out in assay [4]: JUN Transcription Factor, JUN (gene 3725)
Kind of assay: LTEA_HepaRG_JUN: Life Technologies and Expression Analysis (LTEA) Assay for JUN Transcription Factor using HepaRG (AID 2283513). In outline:
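HepaRG cells, 48 h post-plating, exposed 48 h in serum-free induction medium to 8-point half-log series (top 100 uM, 0.5% DMSO), duplicate; mRNA by qRT-PCR (TaqMan, Fluidigm), normalized to ACTB/GAPDH/POLR2A; bidirectional fit vs DMSO.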

Read-out in assay [5]: Lipase C (LIPC), LIPC (gene 3990)
The assay can be described thus: LTEA_HepaRG_LIPC: Life Technologies and Expression Analysis (LTEA) Assay for Lipase C (LIPC) using HepaRG (AID 2283514). The procedure, abridged:
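Read-out is LIPC transcript level by TaqMan qRT-PCR, normalized to three housekeeping genes, after 48 h chemical treatment of human HepaRG liver cells. Curves span eight concentrations topping at 100 uM; activity in either direction scored relative to 0.5% DMSO.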

Read-out in assay [6]: Lipoprotein lipase (LPL), LPL (gene 4023)
Kind of assay: LTEA_HepaRG_LPL: Life Technologies and Expression Analysis (LTEA) Assay for Lipoprotein lipase (LPL) using HepaRG (AID 2283515). The procedure, abridged: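 Read-out is LPL transcript level by qRT-PCR, normalized to three housekeeping genes and fitted bidirectionally against the DMSO control. Human HepaRG cells received chemicals for 48 h at up to 100 uM.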

Read-out in assay [7]: MicroRNA 122 (MIR122), gene 406906
Kind of assay: LTEA_HepaRG_MIR122: Life Technologies and Expression Analysis (LTEA) Assay for MicroRNA 122 (MIR122) using HepaRG (AID 2283516). Also: the transcript read is the microRNA miR-122. In outline:
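Differentiated human HepaRG cells in serum-free induction medium exposed 48 h to 8 half-log concentrations from 100 uM in 0.5% DMSO, duplicate. MIR122 quantified by Fluidigm TaqMan qRT-PCR, normalised to ACTB, GAPDH, POLR2A; fold change fitted bidirectionally versus DMSO.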

Read-out in assay [8]: matrix metalloproteinase-10 (MMP10), MMP10 (gene 4319)
Kind of assay: LTEA_HepaRG_MMP10: Life Technologies and Expression Analysis (LTEA) Assay for matrix metalloproteinase-10 (MMP10) using HepaRG (AID 2283517). The procedure, abridged:
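Gain or loss of MMP10 mRNA is fitted relative to the 0.5% DMSO vehicle. The human hepatic line HepaRG receives a 48-hour serum-free exposure, in duplicate, with a maximum concentration of 100 uM.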

Read-out in another assay: MYC, MYC (gene 4609)
The assay can be described thus: LTEA_HepaRG_MYC: Life Technologies and Expression Analysis (LTEA) Assay for MYC using HepaRG (AID 2283518). In outline:
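Cells are thawed, plated and cultured 48 h, then treated for 48 h with test chemicals (eight half-log concentrations from 100 uM, 0.5% DMSO vehicle). RNA is isolated and MYC expression quantified by qRT-PCR against three housekeeping genes.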

Read-out in assay [9]: matrix metalloproteinase-3 (MMP3), MMP3 (gene 4314)
Kind of assay: LTEA_HepaRG_MMP3: Life Technologies and Expression Analysis (LTEA) Assay for matrix metalloproteinase-3 (MMP3) using HepaRG (AID 2283519). The procedure, abridged:
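HepaRG, human; 48 h dosing, 8 conc. (max 100 uM, half-log), duplicate, 0.5% DMSO. Readout: MMP3 transcript by Fluidigm TaqMan qRT-PCR, ACTB/GAPDH/POLR2A-normalised. Gain or loss fitted vs DMSO.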

Read-out in assay [10]: Paternally Expressed 10 (PEG10), PEG10 (gene 23089)
The assay can be described thus: LTEA_HepaRG_PEG10: Life Technologies and Expression Analysis (LTEA) Assay for Paternally Expressed 10 (PEG10) using HepaRG (AID 2283520). In outline:
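Differentiated HepaRG cells exposed 48 h in serum-free induction medium to eight half-log concentrations topping at 100 uM, 0.5% DMSO, in duplicate. PEG10 mRNA quantified by TaqMan qRT-PCR, normalized to ACTB, GAPDH and POLR2A; bidirectional fit versus DMSO.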

Read-out in assay [11]: Protein phosphatase 2A (PPP2R4), PTPA (gene 5524)
The assay can be described thus: LTEA_HepaRG_PPP2R4: Life Technologies and Expression Analysis (LTEA) Assay for Protein phosphatase 2A (PPP2R4) using HepaRG (AID 2283522). In outline:
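Differentiated human HepaRG cells in serum-free induction medium were exposed 48 h to 8 concentrations (top 100 µM, half-log steps, duplicate) in 0.5% DMSO. PPP2R4 mRNA was measured by TaqMan qRT-PCR, normalised to ACTB, GAPDH and POLR2A, and fitted bidirectionally versus DMSO.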

Read-out in assay [12]: Phosphatase and tensin (PTEN), PTEN (gene 5728)
The assay can be described thus: LTEA_HepaRG_PTEN: Life Technologies and Expression Analysis (LTEA) Assay for Phosphatase and tensin (PTEN) using HepaRG (AID 2283523). The procedure, abridged: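 Read-out is PTEN transcript level by multiplexed TaqMan qRT-PCR after 48 h chemical treatment of human HepaRG cultures in serum-free induction medium. Concentrations spanned 100 uM downward in half-log steps, 0.5% DMSO throughout; activity fitted in both directions against vehicle.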

Read-out in assay [13]: solute carrier (SLC22A1), SLC22A1 (gene 6580)
Kind of assay: LTEA_HepaRG_SLC22A1: Life Technologies and Expression Analysis (LTEA) Assay for solute carrier (SLC22A1) using HepaRG (AID 2283524). The procedure, abridged:
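HepaRG (human liver line), 48 h dosing in serum-free induction medium; 8 conc., half-log down from 100 uM, 0.5% DMSO vehicle, duplicates. Endpoint: SLC22A1 mRNA, qRT-PCR, housekeeping-normalized; gain/loss fit vs DMSO.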

Read-out in assay [14]: Pyruvate Dehydrogenase Kinase 4 (PDK4), PDK4 (gene 5166)
The assay can be described thus: LTEA_HepaRG_PDK4: Life Technologies and Expression Analysis (LTEA) Assay for Pyruvate Dehydrogenase Kinase 4 (PDK4) using HepaRG (AID 2283525). The procedure, abridged:
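In this multiplexed human HepaRG expression assay, cells are treated 48 h with test chemicals across an eight-point range starting at 100 uM. PDK4 mRNA changes, normalized to ACTB/GAPDH/POLR2A, are fitted in both directions relative to vehicle.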

Read-out in assay [15]: NAD(P)H dehydrogenase [quinone] 1 (NQO1), NQO1 (gene 1728)
The assay can be described thus: LTEA_HepaRG_NQO1: Life Technologies and Expression Analysis (LTEA) Assay for NAD(P)H dehydrogenase [quinone] 1 (NQO1) using HepaRG (AID 2283526). In outline:
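Differentiated human HepaRG cells in serum-free induction medium, dosed in duplicate for 48 h at 8 half-log concentrations up to 100 uM in 0.5% DMSO. NQO1 mRNA by qRT-PCR normalized to ACTB, GAPDH, POLR2A; bidirectional fit versus DMSO baseline.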

Read-out in assay [16]: Nuclear factor erythroid 2-related factor 2 (Homo sapiens) (UniProt Q16236)
The assay can be described thus: LTEA_HepaRG_NFE2L2: Life Technologies and Expression Analysis (LTEA) Assay for Nuclear factor erythroid 2-related factor 2 (NFE2L2) Transcription Factor using HepaRG (AID 2283527). In outline:
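Transcript level of NFE2L2 is the read-out, measured by microfluidic TaqMan qRT-PCR and normalized to three housekeeping genes. Human HepaRG cultures received test chemical for 48 h at up to 100 uM in half-log steps. Gain or loss of signal is fitted relative to 0.5% DMSO.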

Read-out in assay [17]: succinate dehydrogenase complex iron sulfur subunit B (SDHB), SDHB (gene 6390)
The assay can be described thus: LTEA_HepaRG_SDHB: Life Technologies and Expression Analysis (LTEA) Assay for succinate dehydrogenase complex iron sulfur subunit B (SDHB) using HepaRG (AID 2283528). In outline: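 SDHB transcript level read by TaqMan qRT-PCR, housekeeping-normalised (ACTB, GAPDH, POLR2A), after 48 h chemical treatment of plated HepaRG cells; eight concentrations top 100 uM, half-log steps, 0.5% DMSO, duplicates; fitted both directions against DMSO.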

Read-out in assay [18]: Signal transducer and activator of transcription 3 (Homo sapiens) (UniProt P40763)
Kind of assay: LTEA_HepaRG_STAT3: Life Technologies and Expression Analysis (LTEA) Assay for Signal transducer and activator of transcription (STAT3) using HepaRG (AID 2283529). In outline: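 Read-out is STAT3 mRNA level by qRT-PCR, normalized to three housekeeping genes, in human HepaRG liver cells treated for 48 h. Concentrations ran from 100 uM downward in half-log steps; curves were fitted for gain or loss relative to 0.5% DMSO.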

Activity calls are given as the source filed them. The calls were made as follows: active = hit-call score of the fitted dose curve at least 0.9, where 1 is the maximum; inactive = score below 0.9.

Sequence of Nuclear factor erythroid 2-related factor 2 (Homo sapiens) (Q16236 whole entry, looked up): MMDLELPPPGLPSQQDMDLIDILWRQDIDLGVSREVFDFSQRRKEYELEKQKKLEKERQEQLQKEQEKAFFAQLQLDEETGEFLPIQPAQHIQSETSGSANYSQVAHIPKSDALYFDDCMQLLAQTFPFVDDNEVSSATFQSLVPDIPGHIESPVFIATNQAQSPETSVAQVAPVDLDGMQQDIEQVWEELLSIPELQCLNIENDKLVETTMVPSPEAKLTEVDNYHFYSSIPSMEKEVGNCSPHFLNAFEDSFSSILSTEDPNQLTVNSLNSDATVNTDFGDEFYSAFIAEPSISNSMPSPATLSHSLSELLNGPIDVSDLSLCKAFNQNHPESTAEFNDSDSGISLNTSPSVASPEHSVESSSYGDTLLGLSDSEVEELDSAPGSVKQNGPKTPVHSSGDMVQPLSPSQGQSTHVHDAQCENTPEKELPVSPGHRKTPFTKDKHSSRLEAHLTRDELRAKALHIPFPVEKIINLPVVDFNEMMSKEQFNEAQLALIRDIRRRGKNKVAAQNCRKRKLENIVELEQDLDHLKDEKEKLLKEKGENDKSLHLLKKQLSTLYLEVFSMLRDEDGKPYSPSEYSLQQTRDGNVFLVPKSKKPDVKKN
Sequence of Signal transducer and activator of transcription 3 (Homo sapiens) (P40763 whole entry, looked up): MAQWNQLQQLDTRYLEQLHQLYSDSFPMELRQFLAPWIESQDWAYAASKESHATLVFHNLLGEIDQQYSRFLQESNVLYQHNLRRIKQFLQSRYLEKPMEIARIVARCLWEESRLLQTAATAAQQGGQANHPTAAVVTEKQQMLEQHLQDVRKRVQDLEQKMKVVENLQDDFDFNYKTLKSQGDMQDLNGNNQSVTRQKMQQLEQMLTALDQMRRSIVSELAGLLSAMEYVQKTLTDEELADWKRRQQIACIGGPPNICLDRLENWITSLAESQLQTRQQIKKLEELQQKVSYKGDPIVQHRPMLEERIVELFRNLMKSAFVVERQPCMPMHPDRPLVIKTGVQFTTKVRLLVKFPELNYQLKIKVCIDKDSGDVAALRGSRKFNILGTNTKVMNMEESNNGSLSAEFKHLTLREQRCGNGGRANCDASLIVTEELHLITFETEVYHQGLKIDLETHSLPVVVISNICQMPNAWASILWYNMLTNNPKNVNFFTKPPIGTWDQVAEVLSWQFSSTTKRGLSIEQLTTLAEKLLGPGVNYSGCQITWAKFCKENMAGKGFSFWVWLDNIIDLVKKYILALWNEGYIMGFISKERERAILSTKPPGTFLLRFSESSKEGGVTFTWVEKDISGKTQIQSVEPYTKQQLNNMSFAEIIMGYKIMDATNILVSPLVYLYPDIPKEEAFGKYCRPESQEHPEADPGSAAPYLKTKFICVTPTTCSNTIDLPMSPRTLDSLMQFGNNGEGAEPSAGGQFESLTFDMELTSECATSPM

For the compound `CC1(C)C(C(=O)OC(C#N)c2cccc(Oc3ccccc3)c2)C1(C)C` (stereo unspecified), the result in assay [1], in [2], in assay [3], in assay [4], in assay [5] and in assay [6] was inactive. The outcome was “inactive” in assay [7]; “inactive” in assay [8]; “inactive” in the assay with MYC, MYC (gene 4609); “inactive” in assay [9]; “inactive” in [10]; “inactive” in assay [11]. For the same compound, the call in [12], in assay [13], in [14], in [15], in assay [16] and in assay [17] was inactive. Moreover, the compound was classed as inactive in assay [18].
Take `Nc1c(Cl)c(Cl)nc(C(=O)O)c1Cl`: the result in assay [1], in assay [2], in [3], in assay [4], in [5] and in [6] was inactive. The outcome was “inactive” in [7]; “inactive” in assay [8]; “inactive” with MYC, MYC (gene 4609); “inactive” in assay [9]; “inactive” in assay [10]; “inactive” in assay [11]. In addition, the call in assay [12], in assay [13], in assay [14], in [15], in assay [16] and in [17] was inactive. For the same compound, the compound was called inactive in assay [18].
In the case of `Cc1cc(C)nc(Nc2ccccc2)n1`, the result in assay [1], in assay [2], in [4], in assay [5], in assay [6] and in [7] was inactive. For the same compound, the outcome is “inactive” in assay [8]; “inactive” with MYC, MYC (gene 4609); “inactive” in assay [9]; “inactive” in assay [10]; “inactive” in assay [11]; “inactive” in [12]. Moreover, the compound was called inactive in assay [14], in [15], in assay [16], in assay [17] and in assay [18]. For the same compound, the AC50 in assay [3] is 18.7 µM (active); in assay [13], 9.92 µM (active).
For the compound `Cc1cnc(C2=NC(C)(C(C)C)C(=O)N2)c(C(=O)O)c1` (stereo unspecified), the call in assay [1], in assay [2], in [3], in [4], in assay [5] and in assay [6] was inactive. Also, the outcome in assay [7] is “inactive”; in assay [8], “inactive”; in the assay with MYC, MYC (gene 4609), “inactive”; in assay [9] it was “inactive”; in assay [10], “inactive”; in [11] it was “inactive”. The outcome in [12], in [13], in assay [14], in assay [15], in assay [16] and in assay [17] was inactive. Further, in assay [18], the compound was classed as inactive.
